Test systems include HCT-15 colon; HT29 colon; SNB-75 CNS; SNB-19 CNS; U251 CNS; PC-3 prostate; UACC-62 melanoma; LOX IMVI melanoma; SK-MEL-28 melanoma; SK-MEL-2 melanoma; EKVX NSCLC; SN12C renal; UO-31 renal; TK-10 renal; ACHN renal; CAKI-1 renal; A498 renal; CCRF-CEM leukemia; MOLT-4 leukemia; SK-MEL-5 melanoma.
Holding throughout (test): NCI-60 one-dose screen, 48 h (100 = growth as untreated, 0 = no growth, -100 = all killed)
Common to all, as to settings: 10 µM

For 8 compounds, growth results are on record in PubChem BioAssay (NCI).

Compounds without any hit were thinned out: in the full panel of roughly 83,000, 20% have a hit.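 Interpretation: 100, growth as untreated; towards 0, rising growth inhibition; 0, no net growth; 0 to -100, cell death. Compounds scoring below 10 were considered active.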 Values without a mark were called inactive. The source made the active and inactive calls.

On to `O=C(/C=C/Nc1ccc(F)cc1F)c1ccc2c(c1)Nc1ccccc1S2`, for which the growth in the test on HCT-15 colon is 33.1%; in the test on HT29 colon it was 70.8%; with SNB-75 CNS it was 124%; in the test with SNB-19 CNS, 63.9%; in the test with U251 CNS, 73%; in the test on PC-3 prostate, 74.8%. In addition, the growth in the test with UACC-62 melanoma was 48.8%; with LOX IMVI melanoma, 65.9%; in the test on SK-MEL-28 melanoma, 79.2%; in the test on SK-MEL-2 melanoma, 86.5%; in the test with EKVX NSCLC, 74.2%; with SN12C renal it was 82%. Moreover, the growth was 80.3% with UO-31 renal; 100% in the test on TK-10 renal; 78.6% in the test with ACHN renal; 83.9% with CAKI-1 renal; 108% in the test on A498 renal; 73.8% in the test on CCRF-CEM leukemia. Moreover, the growth with MOLT-4 leukemia was 66.7%.
On to `CC(C)C(=O)Nc1ccc(C(=O)NC(=S)Nc2ccc(C(=O)O)cc2)cc1`, for which the growth with HCT-15 colon is 99.7%; with HT29 colon it was 111%; with SNB-75 CNS, 79.1%; in the test on SNB-19 CNS, 97.8%; with PC-3 prostate it was 101%; with SK-MEL-5 melanoma, 93.8%. For the same compound, the growth is 91.5% in the test on UACC-62 melanoma; 101% with LOX IMVI melanoma; 102% with SK-MEL-28 melanoma; 105% with SK-MEL-2 melanoma; 96.6% with EKVX NSCLC; 96.3% with SN12C renal. In addition, the growth in the test with UO-31 renal was 88.4%; in the test on TK-10 renal, 101%; in the test with ACHN renal, 104%; in the test on CAKI-1 renal, 99.3%; in the test with A498 renal, 122%; in the test on CCRF-CEM leukemia it was 107%.
With `N#C/C(=C\c1ccc(N(c2ccccc2)c2ccccc2)cc1)C(N)=O`, the growth was 65.1% in the test with HCT-15 colon; 30.5% in the test on HT29 colon; 95.4% with SNB-75 CNS; 77% in the test with SNB-19 CNS; 32.5% in the test with U251 CNS; 61% with PC-3 prostate. In addition, the growth was -47.3% (active) with UACC-62 melanoma; 79% in the test with LOX IMVI melanoma; 104% with SK-MEL-28 melanoma; 23.5% in the test on SK-MEL-2 melanoma; 90.2% with EKVX NSCLC; 90.5% in the test on SN12C renal. For the same compound, the growth in the test on UO-31 renal was 49.9%; in the test on TK-10 renal it was -37.7% (active); in the test on ACHN renal, 88%; in the test with CAKI-1 renal it was -24% (active); in the test with A498 renal, -99.8% (active); in the test with CCRF-CEM leukemia, 59.9%. Further, the growth with MOLT-4 leukemia is 56%.
Turning to `O/N=C(\CSc1nnc(-c2c[nH]c3ccccc23)n1-c1ccccc1)c1ccc(Cl)cc1`, the growth in the test with HCT-15 colon is -48.1% (active); with HT29 colon it was 4.47% (active); in the test on SNB-75 CNS, 48%; with SNB-19 CNS it was 17.4%; in the test on U251 CNS, 30.5%; in the test with PC-3 prostate it was -38% (active). Moreover, the growth with UACC-62 melanoma is -43.2% (active); in the test with LOX IMVI melanoma, -89.3% (active); in the test on SK-MEL-28 melanoma, 21.2%; in the test on SK-MEL-2 melanoma, 20.1%; in the test on EKVX NSCLC, 2.05% (active); in the test with SN12C renal, -16.2% (active). For the same compound, the growth was 34.4% with UO-31 renal; -23.2% (active) in the test with TK-10 renal; 3.34% (active) with ACHN renal; -10.7% (active) in the test on CAKI-1 renal; 83.7% in the test with A498 renal; -5.19% (active) in the test with CCRF-CEM leukemia. The growth in the test with MOLT-4 leukemia is -7.37% (active).
Regarding `COc1cccc(/C=N/NC(=O)c2ccc3nc(-c4ccc(Cl)cc4)[nH]c3c2)c1O`, the growth with HCT-15 colon was 4.8% (active); with HT29 colon, -79.7% (active); in the test with SNB-75 CNS, -81.8% (active); in the test on SNB-19 CNS it was -98.6% (active); with U251 CNS it was -90.8% (active); with PC-3 prostate, -55.1% (active). In addition, the growth with UACC-62 melanoma was -92% (active); in the test with LOX IMVI melanoma, -97.2% (active); with SK-MEL-28 melanoma, -98.3% (active); in the test with SK-MEL-2 melanoma, -95.1% (active); in the test with EKVX NSCLC, -53.8% (active); in the test on UO-31 renal, -2.17% (active). In addition, the growth is -11.1% (active) in the test with TK-10 renal; -34% (active) with ACHN renal; -66.1% (active) with CAKI-1 renal; -69.1% (active) in the test on A498 renal; -40.6% (active) in the test on CCRF-CEM leukemia; -50.4% (active) in the test with MOLT-4 leukemia.
Regarding `CN(CCO)c1oc(-c2ccccc2)nc1[P+](c1ccccc1)(c1ccccc1)c1ccccc1`, the growth with HCT-15 colon is 51.4%; with HT29 colon, 7.78% (active); with SNB-75 CNS, -2.5% (active); in the test on SNB-19 CNS it was 9.54% (active); in the test with PC-3 prostate, 10.8%; in the test on SK-MEL-5 melanoma, -93.3% (active). Further, the growth with UACC-62 melanoma is -30.2% (active); with SK-MEL-28 melanoma, 12%; with SK-MEL-2 melanoma, -33.8% (active); in the test on EKVX NSCLC it was 18.1%; in the test with SN12C renal, -3.43% (active); with UO-31 renal, 74.3%. The growth in the test with TK-10 renal was 24%; with ACHN renal, 56.3%; in the test with CAKI-1 renal it was 59.7%; in the test with A498 renal, -7.19% (active); in the test with CCRF-CEM leukemia, 9.94% (active); with MOLT-4 leukemia, 13.4%.
As for `S=c1nc(-c2ccccc2)cc(-c2cc3ccccc3nc2Cl)[nH]1`, the growth with HCT-15 colon was 49.7%; with HT29 colon it was 67.6%; in the test on SNB-75 CNS it was 23.4%; with SNB-19 CNS it was 81.2%; in the test on PC-3 prostate, 60.1%; in the test with UACC-62 melanoma it was 43.8%. The growth with LOX IMVI melanoma is 44.9%; in the test on SK-MEL-28 melanoma it was 65.2%; in the test on SK-MEL-2 melanoma, 37.5%; in the test with EKVX NSCLC it was 70%; in the test with SN12C renal it was 88.3%; with TK-10 renal it was 162%. For the same compound, the growth with ACHN renal is 77.7%; in the test with CAKI-1 renal, 57.2%; in the test with A498 renal, 126%; in the test on CCRF-CEM leukemia it was 43.5%; with MOLT-4 leukemia, 30.8%.
Consider `O=c1oc2ccc(-c3ccc(F)cc3F)cc2c(=O)n1-c1ccc(F)cc1`, for which the growth in the test on HCT-15 colon was 5.32% (active); in the test with HT29 colon, 59.6%; with SNB-75 CNS, -14% (active); in the test with SNB-19 CNS it was 13.3%; with PC-3 prostate, 0.638% (active); in the test with SK-MEL-5 melanoma, -77.9% (active). For the same compound, the growth was -50.2% (active) in the test with UACC-62 melanoma; 1.46% (active) in the test with LOX IMVI melanoma; -0.667% (active) in the test on SK-MEL-28 melanoma; -61.5% (active) in the test with SK-MEL-2 melanoma; 4.34% (active) in the test on EKVX NSCLC; -13.3% (active) in the test on SN12C renal. Moreover, the growth was -3.9% (active) in the test with UO-31 renal; 20.5% in the test on TK-10 renal; -12.7% (active) in the test on ACHN renal; -24.1% (active) in the test with CAKI-1 renal; -17.2% (active) in the test on A498 renal; 1.33% (active) with CCRF-CEM leukemia. Besides, in the test on MOLT-4 leukemia, the growth is -32.1% (active).
